From PubChem BioAssay AID2025 (NMMLSC, 2009)
Screen size: about 330,000 compounds; about 980 (0.3%) were called active. The full list was thinned out, with actives kept by preference. Values without a mark were called inactive.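 How the source made its calls: active means percent response vs DMSO below 50%; inconclusive means fewer than 70 events counted for the yeast strain; inactive means the rest.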

assay: RPL19A-GFP expression modulators in yeast, primary screen, cell-based, S. cerevisiae, multiplex flow cytometry, MLPCN (AID 2025);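 further: median channel GFP fluorescence of the barcoded RPL19A-GFP strain; ratio of sample median GFP to plate DMSO average so 100% = DMSO; lower means less RPL19A-GFP as with rapamycin TOR inhibition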; conditions: S. cerevisiae RPL19A-GFP strain, 3 h, at 10 µM, stronger effect = lower value

Compound	percent response vs DMSO
CC(=O)c1c(C)c[nH]c1C	101%
CC(=O)Nc1ccc(NC(=O)COC(=O)C2CCC(C(C)(C)C)CC2)cc1 (stereo not given)	103%
O=C(COC(=O)CNC(=O)C1CCCCC1)Nc1cccc(F)c1	100%
COc1ccc(-c2cn3cccnc3n2)cc1	98.9%
CCCNC(=O)C(=O)Nc1cc2c3c(c1)CCC(=O)N3CCC2	100%
CN(c1cccc(NC(=O)Nc2ccc(Cl)cc2)c1)S(C)(=O)=O	102%
Cc1c(C)n2c(SCC(=O)NC3CCCC3)nnc2[nH]c1=O	88%
Cc1cccn2c(=O)c3cc(C#N)c(=NC(=O)c4cccnc4)n(CC4CCCO4)c3nc12 (stereo not given)	97.3%
O=C(O)CSc1nccc2ccccc12	102%
C=CCc1cccc(/C=N/NC(=O)COc2ccc(-n3cnnn3)cc2)c1O	105%
Cc1nn(Cc2ccccc2)c(C)c1NS(=O)(=O)c1ccccc1	125%
CCN(CC)c1ccc(C(=O)N/N=C(\C)c2cccc(OC)c2)cc1	103%
COc1ccc(-n2nnnc2SCc2nc(N)nc(N3CCOCC3)n2)cc1	48.8% [may fluoresce violet] (active)
O=C(NCc1ccccc1Cl)C1CCN(S(=O)(=O)c2cccc3nonc23)CC1	49% [may fluoresce violet] (active)
COc1cccc(C2SCC(=O)N2c2cccc(C)c2)c1OC (stereo not given)	49.7% [may fluoresce violet] (active)
Cc1c(C(=O)Nc2cccc(-c3nnc4n3CCCCC4)c2)oc2ccccc12	111%
O=C1C=CC(=O)N1c1ccc(N2CCCCC2)cc1	64.6%
Cc1cc(-c2ccc(C)c(S(=O)(=O)Nc3ccc(S(N)(=O)=O)cc3)c2)on1	99%
COc1ccccc1/C=C/C(=O)OCC(=O)NC1CCCCCC1	96.2%
COc1cc(NC(=O)c2ccc(-c3csc(C)n3)cc2)c(OC)cc1Cl	102%
C=C1CCN([C@@H](Cc2ccccc2)C(=O)N2CCOCC2)S(=O)(=O)c2ccccc21	102%
COc1cc(C(=O)NC2CCN(C)CC2)ccc1Nc1ncc2c(n1)N(C1CCC(O)CC1)CCC(=O)N2C (stereo not given)	90.7%
Cn1ccsc1=NC(=O)c1cc(S(=O)(=O)N2CCOCC2)ccc1Cl	101%

Compound	percent response vs DMSO
COc1ccc(CN2CCCC(C(=O)c3ccc(Cl)cc3)C2)cc1Cn1cncn1 (stereo not given)	105%
Cc1ccccc1-c1cc(C(=O)NCC2CC2)n(CC2CC(c3cccnc3)=NO2)n1 (stereo not given)	104%
CN(CCc1cnn(C)c1)Cc1cn(C)nc1-c1ccccc1F	96.2%
O=C(c1ccco1)N(Cc1nc2ccccc2c(=O)[nH]1)C1CCCC1	16.5% [may fluoresce violet] (active)
CCC(c1nnnn1Cc1ccco1)N(Cc1cc2cc(OC)ccc2[nH]c1=O)C1CCCCC1 (stereo not given)	39.1% [may fluoresce violet] (active)
CCCOc1ccc(/C=N/NC(=O)C2CC2)c(OCCC)c1	101%
O=C(c1cc(S(=O)(=O)N2CCOCC2)ccc1Cl)N1CCOCC1	112%
CC(=NNC(=O)c1ccc2nc[nH]c2c1)c1ccc(Br)cc1	103%
Cc1ccc(SCc2cc(=O)[nH]c(N3CCCCC3)n2)cc1	97.5%
Cc1ccc(NC(=O)CCOc2ccccc2)cc1S(=O)(=O)Nc1ccccc1Cl	102%
O=C(CCS(=O)(=O)c1ccc2c(c1)NC(=O)CS2)NCc1ccccc1Cl	100%
CCCCc1c(O)nc2n(c1=O)CCS2	93.4%
CN(CCCNC(=O)CN1C(=O)CC(C)(C)S(=O)(=O)c2ccccc21)C1CCCCC1	91.3%
CN(CC(=O)Nc1ccccc1Cl)C(=O)c1ccccc1SCC(=O)N1CCCC1	94.7%
CCOc1cc(N2CCOCC2)c(OCC)cc1NC(=O)COc1cccc2cccnc12	38.4% [may fluoresce violet] (active)
CCOc1ncccc1C(=O)OCC(=O)N1c2ccccc2CC1C (stereo not given)	95.9%
Cc1cc(NC(=O)CCC(=O)N(CC(=O)NC2CCCC2)c2ccc(F)cc2)no1	100%
O=C(O)c1ccc(S(=O)(=O)N2CCOCC2)o1	47.2% [may fluoresce violet] (active)
CCOC(=O)CNC(=O)/C=C/c1c(Cl)cccc1Cl	94.2%
COc1ccccc1NC(=S)N1CCN(c2ccc(F)cc2)CC1	106%
Cc1ccc(NC(=S)N(CCCN2CCCC2)Cc2cccn2Cc2ccc(Cl)cc2)cc1	99.4%
Nc1nc(SCc2cccc(Br)c2)n[nH]1	99.2%
COc1cccc(CN2CCNC(=O)C2CC(=O)N(C)CCc2ccccn2)c1 (stereo not given)	102%

Compound	percent response vs DMSO
CN(NC(=O)C1CC(=O)N(c2ccccc2)C1)C1=NS(=O)(=O)c2ccccc21 (stereo not given)	102%
Cc1oc(-c2ccccc2F)nc1CS(=O)CC(=O)NCCN1CCCCC1C (stereo not given)	100%
COc1cccc(N=c2oc3c(C)ncc(CO)c3cc2C(N)=O)c1	95%
CCC(=O)Nc1ccc(C(=O)N2CCN(C(=O)c3ccco3)CC2)cc1	94.2%
CCc1ccccc1S(=O)(=O)Cc1ccc(C(=O)NCCc2ccccc2)o1	96.8%
CC(C)(C)NC(=O)C(c1ccc(Cl)cc1)N(CCO)C(=O)c1snc(C(N)=O)c1N (stereo not given)	99.5%
CC(C)c1ccc(C2C(C#N)=C(N)Oc3c2oc(CO)cc3=O)cc1 (stereo not given)	44% [may fluoresce violet] (active)
Cc1cccc(NC(=O)c2ccc3nsnc3c2)c1C	103%
Cc1c(NC(=O)c2c([N+](=O)[O-])cnn2C)c(=O)n(-c2ccccc2)n1C	41.5% [may fluoresce violet] (active)
CC(=O)OC(C(=O)NCCc1ccccc1)c1cccnc1 (stereo not given)	47.6% [may fluoresce violet] (active)
O=C(c1cc2ccccc2o1)N1CCN(c2cccc(C(F)(F)F)c2)CC1	98.3%
O=C(CSc1ccccn1)Nc1nc2c(ccc3ccccc32)s1	106%
COc1cc(SC)ccc1C(=O)NNC(=O)C1COc2ccccc2O1 (stereo not given)	95%
C=CCNC(=O)C12CC3CC(C1)CC(C(=O)NCC=C)(C3)C2	98.2%
COc1ccc(S(=O)(=O)NCCc2cc3ccc(C)c(C)c3[nH]c2=O)cc1	101%
O=C(c1ccncc1)c1ccc([N+](=O)[O-])cc1	98.9%
CCOc1ccc(S(=O)(=O)N2CCC(c3ccccc3)CC2)cc1C(=O)O	99.8%
O=C(N/N=C/c1ccc(Cl)c(Cl)c1)c1ccc2nc[nH]c2c1	99.3%
O=C(NCc1ccccc1Cl)C1CCN(S(=O)(=O)N2CCOCC2)CC1	91%
O=C1CN(C(=O)COc2c(Cl)cccc2Cl)c2ccccc2N1	91.8%
Cc1ccc(SCCSc2ncccn2)cc1	109%
COC(=O)C1=C(N)Oc2c(oc(CO)cc2=O)C1c1c(F)cccc1Cl (stereo not given)	103%
COc1cc(CN2CCCC(C(=O)c3ccc(SC)cc3)C2)cc(Cl)c1O (stereo not given)	40.5% [may fluoresce violet] (active)

Compound	percent response vs DMSO
Cc1cccn2c(=O)c3cc(C#N)c(=O)n(CCCN4CCOCC4)c3nc12	37.1% [may fluoresce violet] (active)
CC1CCN(C(=O)CN(c2ccc(Oc3ccccc3)cc2)S(C)(=O)=O)CC1	100%
O=C(O)c1cc(S(=O)(=O)NC2CCCc3ccccc32)ccc1O (stereo not given)	34.1% [may fluoresce violet] (active)
COc1ccccc1S(=O)(=O)NCc1ccc(C(=O)N(C)Cc2ccc(F)cc2)cc1	91.3%
Cc1cccc(NC(=S)NCc2ccc3[nH]c4c(c3c2)CCCC4)c1	105%
O=C1COc2ccc(C(=O)COC(=O)CCOc3ccccc3)cc2N1	97.8%
Cn1c(=O)oc2cc(S(=O)(=O)NCCC(=O)NCc3ccccc3Cl)ccc21	106%
COCCN(C(=O)CSCc1ccc(C)cc1)c1c(N)n(CC(C)C)c(=O)[nH]c1=O	93.3%
O=C(CCC(=O)N1CCN(S(=O)(=O)c2ccccc2)CC1)NC1CCCc2ccccc21 (stereo not given)	101%
Cc1ccc(CNC(=O)CCS(=O)(=O)c2ccc3c(c2)CC(C)N3C(=O)C2CC2)o1 (stereo not given)	17.4% [may fluoresce violet] (active)
Cc1c2cnn(CC(=O)NCc3ccccn3)c(=O)c2c(C)n1Cc1ccc(Cl)cc1	28.5% [may fluoresce violet] (active)
CCOc1ncccc1C(=O)OCc1cn2cc(Cl)ccc2n1	45.3% [may fluoresce violet] (active)
COc1ccc(CN2CCCC(N3CCc4ccccc4C3)C2)c(O)c1 (stereo not given)	101%
Cc1c(C(C)(C)O)[nH]c2ccc(C#N)cc12	91.7%
Cc1cc(NC(=O)COc2ccc([N+](=O)[O-])cc2)no1	105%
O=C(Nc1ccc(Cl)cc1)Nc1nnc(/C=C/c2ccccc2)s1	97.4%
CCOc1cc(N2CCOCC2)c(OCC)cc1NC(=O)c1cc(C)nc2ccccc12	101%
COCCN(CCOC)S(=O)(=O)c1ccc(C(=O)Nc2nc3c(s2)CCc2ccccc2-3)cc1	25.1% [may fluoresce violet] (active)
CCCc1ccc(-c2c(C)sc(NC(=O)c3ccnn3C)c2C#N)cc1	98%
COc1ccc(S(=O)(=O)N2CCOC2CNC(=O)C(=O)NCc2ccncc2)cc1C (stereo not given)	99.3%
O=C(CS(=O)(=O)c1cn(Cc2ccc(Cl)cc2)c2ccccc12)N1CCOCC1	91.2%
